D1 ag: activates the human D1 dopamine receptor; P21728; HEK293 T-REx D1 cells, calcium flux, agonist mode; activation, % at 2 µM; 360,000 compounds, 1% hits; in the data active = activation above about 30%; note: 0% is about no effect
Target sequence (P21728 whole entry, looked up): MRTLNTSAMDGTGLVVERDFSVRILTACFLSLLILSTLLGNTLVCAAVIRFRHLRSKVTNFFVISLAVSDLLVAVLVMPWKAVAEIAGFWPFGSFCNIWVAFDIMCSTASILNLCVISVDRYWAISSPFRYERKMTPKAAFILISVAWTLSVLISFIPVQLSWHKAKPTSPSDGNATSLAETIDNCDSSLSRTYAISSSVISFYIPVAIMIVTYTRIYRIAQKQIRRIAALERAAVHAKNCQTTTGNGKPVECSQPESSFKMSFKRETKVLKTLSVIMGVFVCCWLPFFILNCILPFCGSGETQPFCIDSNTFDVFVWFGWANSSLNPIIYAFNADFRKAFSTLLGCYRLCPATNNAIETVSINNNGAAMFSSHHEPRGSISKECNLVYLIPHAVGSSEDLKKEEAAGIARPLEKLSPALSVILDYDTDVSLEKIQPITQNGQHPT
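Tetracycline-induced HEK293 TREx D1 cells, force-coupled to calcium signalling, were dye-loaded with a no-wash calcium kit. Compound was pin-added after a 10 s baseline. Fluorescence was read kinetically at 1 cycle/s for 180 s, with calcium rises flagged as agonism.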
D1 antag: antagonists of human D1 dopamine receptor; activity change, negative = inhibition, % at 10 µM; P21728; HEK293 TREx D1 cells, calcium flux, dopamine EC80; hits give low values; 360,000 compounds, 3.2% hits; in the data active = activity change below about -30%; note: % is set by controls: 0 for no effect and ±100 for the full control effect
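Tetracycline-induced HEK293 T-REx cells with force-coupled D1 receptor were loaded with a no-wash calcium dye. Compound was added after a 10 s baseline and read kinetically for 180 s; EC80 dopamine was then added and calcium flux followed another 180 s.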
D3 antag: D3 dopamine receptor (human) antagonism | P35462 | D3R cells, DiscoveRx beta-arrestin luminescence, antagonist mode; hits give low values | max response, negative = inhibition, % | 360,000 compounds, 2.5% hits | AID 652054; in the data active = max response below about -50%; inconclusive = no clear call, values can overlap the other calls; note: % is set by controls: 0 for no effect and ±100 for the full control effect
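Cells plated overnight at 1500 cells/well, then exposed to library compounds with dopamine controls for 90 minutes at 37 degrees C. DiscoveRx reagent added for 30–60 minutes at room temperature; luminescence read, quantitative HTS format.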
D1 potentiator: potentiators of human D1 dopamine receptor. potentiation, % at 10 µM. HEK293 TREx D1 cells, calcium flux, dopamine EC20 potentiation. AID 504651. 360,000 compounds, 0.036% hits. P21728; in the data active = potentiation above about 30%; note: 0% is about no effect
D3 ag: activates the human D3 dopamine receptor. P35462. D3R DiscoveRx beta-arrestin cells, luminescence, 90 min. max activation, %. 410,000 compounds, 0.58% hits; in the data active = max activation above about 30%; note: 0% is about no effect
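Agonist-mode cell screen: cells plated at 1500/well and incubated overnight at 37 °C, then exposed to library compounds for 90 min at 37 °C. Detection reagent was added for 30–60 min at room temperature, and luminescence was read.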
Active calls of the source: *; ? = inconclusive; . = not tested or not shown. A selection: hits, their analogues and other compounds. The true share with any hit is near 6%.

SMILES | D1 ag | D1 antag | D3 antag | D1 potentiator | D3 ag
COc1ccc(Cn2c(=O)[nH]c3cc(C(=O)Nc4ccc(N5CCN(C)CC5)cc4)ccc32)cc1 | 2 | 1 | 12 | 3 | 2
Cc1ccc(Cc2cnc(NC(=O)c3ccc4c(c3)CC(c3ccccc3)OC4=O)s2)cc1 (centres undefined) | 1 | -31* | . | -3 | 3
CCOC(=O)N1CCC(NC(=O)c2ccc(CNS(=O)(=O)c3ccc(F)cc3)cc2)CC1 | 4 | -34* | 11 | -5 | -12
CC(C)C(C(=O)NC(C)(C)C)N1C(=O)c2ccccc2C1=O (centres undefined) | 1 | 9 | 22 | -10 | 1
O=C(CCN1CCN(c2ccccc2F)CC1)Nc1cccc(F)c1 | 10 | -43* | -63* | -6 | 15
COc1ccc(CNC(=O)c2ccc(-n3ccnc3)c3ccoc23)cc1OC | . | . | -76* | . | -6
CC1=C(C(=O)OC2CCCCC2)C(c2ccc(C)o2)C2=C(CC(C)(C)CC2=O)N1 (centres undefined) | 0 | 3 | -26 | -1 | -5
CCc1cccc(NC(=O)CCc2c(C)nc3c(c2C)c(=O)n(C)c(=O)n3C)c1 | 2 | 4 | . | -3 | -4
COc1ccccc1N1CCN(Cc2ccc(-c3ccccc3[N+](=O)[O-])o2)CC1 | 2 | -74* | -86* | -9 | -16
CCOC(=O)c1c(S(=O)(=O)N2CCC(C(=O)Nc3ccc(C)cn3)CC2)c(C)n(C)c1C | 0 | 16 | . | 1 | 4
CCN(CC)CCNC(=O)c1cc2c(=O)n(C)c3cc(Cl)ccc3c2s1 | 1 | 4 | . | 2 | -13
CCOc1ccc(NC(=O)C2Cc3ccccc3N2C(=O)c2ccccc2)cc1 (centres undefined) | 1 | -2 | . | 0 | -1
Cc1onc(-c2ccccc2)c1C(=O)Nc1ncc([N+](=O)[O-])s1 | 43* | -32* | 8 | -8 | 12
CCOc1ccc(C(=O)NC2CCN(S(C)(=O)=O)CC2)cc1 | 1 | -13 | 21 | -4 | 0
COc1ccc(C)cc1NC(=O)Nc1ccc(Br)cn1 | 1 | -10 | 32 | 0 | 1
Cc1ccc2c(C)ccc(O)c2n1 | -1 | 1 | -79* | 2 | -7
O=C(C1=C[C@@H](c2coc3ccccc3c2=O)C[C@@H](OCc2ccc(CO)cc2)O1)N1CCN(Cc2ccc3c(c2)OCO3)CC1 | 3 | 15 | 14 | -3 | -15
COc1ccc(S(=O)(=O)N2CCOCC2)cc1NC(=O)C1CCCN1C(=O)c1cccs1 (centres undefined) | 3 | -62* | -20 | -6 | 0
CC(CC(=O)Nc1cccc(S(=O)(=O)N2CCCCC2)c1)c1ccccc1 (centres undefined) | 10 | -5 | 26 | -1 | 3
Clc1ccc(OCCCNCc2ccccc2)c2ccccc12 | 31* | -2 | -29 | 16 | -22
CC(C)CNC(=S)NNC(=O)c1csc2c1CCCC2 | 1 | 25 | -57* | -4 | -17
CCCN1CCN(C(=O)Cn2nc(C)n3c(cc4c(OC)cccc43)c2=O)CC1 | . | . | -1 | . | 45*
O=C(OCC#CCSc1nnc(-c2cccc3ccccc23)s1)c1cccs1 | 4 | -7 | . | 9 | .
CN(C)c1ccc(CNC(=O)C2CCN(S(=O)(=O)c3ccc4c(ccn4C)c3)CC2)cc1 | 0 | -10 | . | 3 | 0
COC(=O)CN1C(C(=O)c2ccccc2)=C(OC(=O)c2ccc(F)cc2)c2ccccc2S1(=O)=O | 0 | -78* | . | -1 | -7
SMILES | D1 ag | D1 antag | D3 antag | D1 potentiator | D3 ag
CC(C)(C)NC(=O)CCc1nnc(Cc2c[nH]c3ccccc23)o1 | 3 | -51* | 3 | -3 | -6
Fc1ccc(N2CCN(c3nnnn3-c3ccccc3)CC2)cc1 | 0 | -40* | -10 | 3 | 0
Cc1cc2oc(=O)cc(CN3CCN(S(=O)(=O)c4cccs4)CC3)c2cc1C | 2 | -44* | 2 | -6 | 2
O=C1c2ccccc2-c2onc3c(Br)cc(NC4CCCCC4)c1c23 | 39* | -2 | . | -3 | 10
CCOC(=O)c1cc(C)n(CC2CCC(C(=O)Nc3ccc(C)cc3)CC2)c1C (centres undefined) | -2 | -17 | . | -2 | 3
CN1CCC(OC(c2ccccc2)c2ccccc2)CC1 | 24 | -37* | 0 | -5 | -1
COc1ccc(CN2C(=O)CC(Cc3cc(C)cc(C)c3)C2=O)cc1OC (centres undefined) | 2 | -43* | 15 | -9 | 3
COc1cccc(N2CCN(c3ccc(N4C(=O)CCC4=O)cc3[N+](=O)[O-])CC2)c1 | 17 | -25 | -12 | -4 | -13
OCCC1CN(Cc2cc(F)ccc2F)CCN1CCCc1ccccc1 (centres undefined) | 0 | 4 | -86* | -7 | -18
CCC(C)Sc1oc(-c2ccco2)nc1S(=O)(=O)c1ccc(C)cc1 (centres undefined) | 12 | -2 | . | 2 | 0
Cc1ccc(NC(=O)C(NC2CCCc3ccccc32)c2ccccc2)cc1Cl (centres undefined) | 9 | -23 | -8 | 7 | -17

Source: PubChem BioAssay
